POLH inh: inhibitors of human DNA polymerase eta | Q9Y253 | recombinant Pol eta, fluorescent DNA replication assay | Potency, µM (top dose mostly 114 µM), for the others: at the highest dose activity change, negative = inhibition, hits mostly inhibitors | 390,000 tested, 1.2% active | AID 588591; note: % is set by controls: 0 for no effect and ±100 for the full control effect
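Fluorescent replication assay: 50 nM final substrate added after a 15 min room-temperature compound preincubation with 10 nM enzyme. Signal taken at 0 min and again at 10 min.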
L3MBTL1 inh: L3MBTL1 (human) inhibition | AlphaScreen L3MBTL1–H3K9me1 peptide binding | Potency, µM (series often up to 57.1 µM), inactives show at the highest dose activity, negative = inhibition, hits mostly inhibitors | 230,000 tested, 0.66% active | AID 485360; note: % is set by controls: 0 for no effect and ±100 for the full control effect; nearly all actives have a fitted effect of over 60% in size
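Read-out is AlphaScreen signal from streptavidin donor and nickel chelate acceptor beads (10 ug/mL final each) bridging L3MBTL1 (50 nM) and biotinylated K9-monomethylated H3(1-15) peptide (75 nM), after 30 min compound exposure at room temperature.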
APEX1 inh: APE1 (human) endonuclease inhibition | recombinant APE1, TAMRA/BHQ-2 abasic DNA cleavage fluorescence | Potency, µM (doses to about 65.8 µM), without a hit: at the highest dose activity change, negative = inhibition, actives largely listed as inhibitors | 350,000 tested, 0.35% active | AID 2517;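 note: plate controls were vehicle for no effect and reference inhibitor for full effect; nearly all actives have a fitted effect of over 55% in size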
Target sequence (P27695 whole entry, looked up): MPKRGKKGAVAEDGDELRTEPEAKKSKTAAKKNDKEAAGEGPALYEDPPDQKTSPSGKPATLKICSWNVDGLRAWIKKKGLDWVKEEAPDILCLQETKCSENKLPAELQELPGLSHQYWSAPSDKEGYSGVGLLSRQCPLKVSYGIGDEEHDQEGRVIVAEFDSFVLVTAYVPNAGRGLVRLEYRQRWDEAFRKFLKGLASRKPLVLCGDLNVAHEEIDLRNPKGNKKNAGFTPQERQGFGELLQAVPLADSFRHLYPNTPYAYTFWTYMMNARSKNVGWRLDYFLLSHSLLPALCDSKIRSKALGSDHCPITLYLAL
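Endonuclease cleavage of a quenched abasic-site DNA duplex (50 nM) by APE1 (0.75 nM) was tracked by TAMRA dequenching. Compounds were preincubated with enzyme 15 min at room temperature; data normalized to buffer-only and DMSO wells plus NSC13755 control.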
POLK inh: DNA polymerase kappa (human) inhibition; Potency, µM (series often up to 107 µM), for inactives: at the top dose activity, negative = inhibition, usual class: inhibitors; AID 588579; purified Pol kappa, fluorescent DNA synthesis assay, 10 min; 400,000 tested, 0.53% active; Q9UBT6; note: % is set by controls: 0 for no effect and ±100 for the full control effect
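10 nM Pol kappa preincubated 15 min at room temperature with compounds, then reaction started with substrate at 50 nM final. Fluorescence read kinetically at 0 and 10 min; buffer-only wells served as negative control.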
Pol beta inh: inhibitors of human DNA polymerase beta | 340,000 tested, 1.3% active | Pol beta primer extension/strand displacement, fluorescence kinetic | Potency, µM (series often up to 114 µM), without a hit: at the highest dose activity change, negative = inhibition, most hits filed as inhibitors; note: % is set by controls: 0 for no effect and ±100 for the full control effect
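Preincubation: enzyme (10 nM) with compound, 15 min, RT. Reaction: substrate added to 50 nM final. Reads: 0 and 10 min. Analysis: normalized, Hill fit.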
POLI inh: blocks human DNA polymerase iota activity; Q9UNA4; Pol iota fluorescent replication assay, 10 min; Potency, µM (doses to about 115 µM), for the others: top-dose activity, negative = inhibition, hits mostly inhibitors; 390,000 tested, 1% active
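Pol iota at 10 nM preincubated 15 min with compounds at room temperature; reaction started with fluorescent substrate, 50 nM final. Fluorescence read kinetically at 0 and 10 min; buffer-only wells as negative control.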
Active calls of the source: *; ? = inconclusive; / = not tested or not shown; ! = not confirmed by another sample; [ ] = remark or other dose. Rows were chosen to be rich in hits. Some 2.5% of all compounds tested hit in one or more screens of this group. Calls come from the whole dose curve; as a rule, active = well fitted curve in the direction sought with a large enough effect; inconclusive = small, poorly fitted or top-dose-only effect, or another doubt; inactive = no such curve, though single readings can be large; an effect the other way counts as inactive or inconclusive. Potency is the fitted concentration of half-maximal effect.

SMILES	POLH inh	L3MBTL1 inh	APEX1 inh	POLK inh	Pol beta inh	POLI inh
Cc1nc(-c2ccc(S(=O)(=O)N(Cc3ccccc3)C(C)C)cc2)co1	?	/	/	-5%[60.1 µM]	2%	-7%
Cc1ccccc1NC(=O)c1nc(S(C)(=O)=O)ncc1N(Cc1ccco1)Cc1sccc1C	-19%	/	/	-2%	-1%	13%
Cc1ccc(OCCOc2ccc(S(=O)(=O)N3CCCC3)cc2C(N)=O)cc1	-8%	3%	24%	5%	/	23%
O=C(O)c1ccc(N2C(=O)CC(SC(=Nc3ccccc3)Nc3ccccc3)C2=O)cc1 (stereo not drawn)	3%	8%	4%	-3%	5%	15%
O=C(/C=C/c1ccc(O)cc1)c1ccc(NC2=C(N3CCCCC3)C(=O)c3ccccc3C2=O)cc1	?	?	-7%	-11%	?	28µM*
CCc1ccc(O)c(N=Cc2ccccc2O)c1	-1%	/	-1%	2%	12%	36%
O=C(O)c1cc(O)c2c(c1)[C@@H]([C@H]1c3cc(C(=O)O)cc(O)c3C(=O)c3c(O[C@@H]4O[C@H](CO)[C@@H](O)[C@H](O)[C@H]4O)cccc31)c1cccc(O[C@@H]3O[C@H](CO)[C@@H](O)[C@H](O)[C@H]3O)c1C2=O	0.79µM*	0.11µM*	0.067µM*	1.3µM*	/	-94%
O=C(CCC(=O)NC12CC3CC(CC(C3)C1)C2)NC1CCCCC1	-8%	3%	-4%	-7%	62%	20%
O=C1/C(=C\c2ccc(O)c(O)c2)SC(=S)N1Cc1ccccc1	-30%	/	-12%	-24%	?	22µM*
O=S(=O)(c1cccs1)N1CN(CC2CCCO2)c2nc3ccccc3nc21 (stereo not drawn)	1%	-6%	0%	-4%	1%	14%
O=c1nc(/C=C/c2cccn2-c2ccc([N+](=O)[O-])cc2)cc(C(F)(F)F)[nH]1	45µM*	/	0%	89µM*	?	40µM*
CCc1ccccc1NS(=O)(=O)c1ccc2[nH]cc(C(=O)NCc3ccco3)c(=O)c2c1	11%	13%	0%	0%	42%	24%
COc1ccc(C(=O)N2CCC3(CCCN(c4ccncc4)C3)CC2)cc1	/	/	25%	0%[60.1 µM]	/	/
CCCCNC(=O)CCC(=O)NNc1nc2ccccc2c2nc(-c3ccccc3)nn12	6%	8%	1%	3%	89µM*!	-6%
O=c1cc(-c2ccc(Br)cc2)[nH][nH]1	-5%	-21%	7%	4%	12%	91%
O=c1c(O)c(-c2ccccc2O)oc2cc(O)cc(O)c12	/	/	-5%	4%[60.1 µM]	/	/
COCCCNc1oc(-c2cccs2)nc1S(=O)(=O)c1ccc(C)cc1	-19%	6%	-4%	-3%	40µM*	79%
O=[N+]([O-])c1ccc(NN=Cc2ccccc2O)nc1	-18%	/	/	-3%	/	68%
COc1ccc(CC(=O)OCC(=O)NCc2ccc(C)cc2)cc1OC	-11%	-5%	11%	0%	/	106%
Cc1ccc(C)c(Nc2nn3c(=O)c4ccc(C(=O)NCc5cccs5)cc4nc3s2)c1	?	/	/	4%[60.1 µM]	11µM*	-10%
CC(=O)N1CCOc2cc(S(=O)(=O)Nc3c(C)cccc3C(C)C)c(Cl)cc21	-13%	-3%	15%	-27%	-36%	79µM*
CCN1CCCC1CNCc1cccc(OC)c1OCc1ccccc1 (stereo not drawn)	-10%	5%	5%	5%	-5%	0%
Cc1ccc2oc(=O)c3cc(C(=O)NCCCN4CCCCCC4)sc3c2c1	3%	/	-29%	-33%	-3%	79µM*
CCC/C=C1/CCCOC(C(=O)NCC2CC2)(C(F)(F)F)C1 (stereo not drawn)	/	/	0%	0%	/	6%
Cc1cc(=O)c2c(O)c3c(O)cc(O)c4c5c(O)cc(O)c6c(O)c7c(=O)cc(C)c8c1c2c(c34)c(c65)c78	/	/	3.2µM*	10µM*	/	/
SMILES	POLH inh	L3MBTL1 inh	APEX1 inh	POLK inh	Pol beta inh	POLI inh
C#CCOC(=O)c1ccccc1C(=O)OCC#C	-4%	3%	-1%	-5%	9%	5%
O=C(NC1CC1)c1ccc2nc(-c3ccco3)c(-c3ccco3)nc2c1	/	/	/	22µM*	/	10µM*
COc1cc(/C=C2/C(=N)N3C(=NC2=O)SN=C3S(C)(=O)=O)ccc1OS(=O)(=O)c1ccccc1	/	/	-12%	/	-53%	/
O=C(N/N=C/c1ccccc1Cl)c1[nH]c2ccc(Br)cc2c1-c1ccccc1	50µM*	-7%	2%	?	?	79µM*
Cc1ccc(N=Cc2cccc(O)c2O)c(C)c1	/	32µM*	-11%	20µM*	10µM*	3.5µM*
C[C@H](NC(=O)C1CC(=O)N(c2ccc3c(c2)OCCO3)C1)C(=O)N1CCCCC1 (stereo partly drawn)	-15%	/	23%	0%	4%	6%
O=C(COc1cccc2ccccc12)N/N=C/c1ccccc1OCc1ccc(C(=O)O)cc1	79µM*	/	5%	-25%	89µM*	23%
COC(=O)c1ccc([C@@H]2Nc3c(OC)ccc(C)c3[C@@H]3C=CC[C@@H]32)cc1	-1%	/	/	-9%	-25%	?
CC(=O)Nc1ccc(NC(=O)c2cc3c(=O)n(Cc4cccnc4)ccc3nc2C)cc1	1%	/	/	-10%	-14%	?
COc1ccc(NC(=O)Cn2nnc(C(=O)NCCc3ccccc3)c2N)cc1	-26%	5%	2%	-34%	25µM*	35µM*
C/C(CC(=O)N1CCCC1)=N\NC(=O)c1cc2ccccc2cc1O	-8%	-29%	-5%	?	-74%	79µM*
O=c1cc(-c2ccc(F)cc2)[nH][nH]1	-19%	-5%	4%	-1%	2%	1.8µM*
Cc1ccc(S(=O)(=O)Nc2cc(=O)[nH]c(SCC(=O)Nc3cccc(C)c3)n2)cc1	1%	/	-6%	?	-2%	50µM*
Cc1ccc2c(c1)c(=O)c1ccccc1n2CCCC(=O)Nc1cc(Cl)ccc1C	79µM*	/	/	2%	?	-16%
CC(C)(C)OC(=O)N1CCC(c2c(C(=O)NCCN3CCC(Cc4ccccc4)CC3)cnn2-c2ccc(F)cc2)CC1	-19%	/	/	-8%	4%	2%
CCOc1cccc2cc(-c3nnc(Nc4ccc(F)c(Cl)c4)s3)c(=O)oc12	-9%	/	/	-6%[60.1 µM]	30%	30%
CC(=O)Nc1ccc(NC(=S)NC(=O)c2ccc(C(C)(C)C)cc2)cc1	/	/	/	-3%[19.4 µM]	/	/
CCOC(=O)c1c2c3c(cccc3[nH]c1=O)C(=O)c1ccccc1-2	?	1%	-1%	0%	0%	41%
COc1ccc(/C=C/c2ccc3ccccc3[n+]2C)cc1OC	-2%	/	17%	?	28µM*	-87%
Cc1ccc(SCC(=O)NC(=O)NCc2ccco2)cc1C	/	?	?	/	40µM*	/
FC(F)(F)c1cc(-c2ccco2)nc(NCc2ccco2)n1	50µM*	0%	3%	?	?	?

Source: PubChem BioAssay
